High-throughput results: PubChem BioAssay, National Center for Advancing Translational Sciences (NCATS)
RGS4 inh = inhibitors of human regulator of G protein signaling 4; AID 504845; P49798; 390,000 tested, 0.039% active; Potency, µM (titrated, usually from 114 µM), most hits filed as inhibitors; Transcreener GDP fluorescence polarization, RGS4-accelerated GTP hydrolysis; note: nearly all actives have a fitted effect of over 75% in size
Target sequence (P49798 whole entry, looked up): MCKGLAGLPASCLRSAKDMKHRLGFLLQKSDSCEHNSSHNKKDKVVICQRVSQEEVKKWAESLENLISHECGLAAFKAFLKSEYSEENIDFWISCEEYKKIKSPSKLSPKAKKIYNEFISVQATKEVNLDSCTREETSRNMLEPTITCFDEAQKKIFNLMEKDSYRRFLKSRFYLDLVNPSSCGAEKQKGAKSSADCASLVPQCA
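MLSMR compounds (23 nl, pin-transferred) preincubated 10 min at room temperature with a 500nM (2x) first reagent, then RGS4 at 900nM (2x) plus Transcreener GDP mix added; fluorescence polarization (620/688 nm) read before and after 90 min at 30 °C.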
KB-V1 MDR tox = KB-V1 MDR subline cytotoxicity | 400,000 tested, 3.4% active | AID 1347076 | Potency, µM (titrated, usually from 46.1 µM), actives largely listed as cytotoxic | KB-V1 MDR cells viability, CellTiter-Glo, 72 h; note: nearly all actives have a fitted effect of over 60% in size
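In this primary screen, KB-V1 cells overexpressing P-gp are incubated with library compounds (lowest to highest concentration) for 72 h at 37 degrees C before a luminescent ATP viability read.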
KB-3-1 cytotox = KB-3-1 parental cell cytotoxicity; Potency, µM (series often up to 46.1 µM), usual class: cytotoxic; KB-3-1 viability, CellTiter-Glo ATP luminescence, 72 h; 400,000 tested, 1.4% active; note: nearly all actives have a fitted effect of over 60% in size
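Viability of parental KB-3-1 cells, measured by CellTiter-Glo luminescence, followed a 72 h incubation at 37 °C with pinned compounds in phenol-red-free DMEM containing 10% FBS.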
TSG101-PTAP inh = blocks PTAP/TSG101 interaction to inhibit HIV-1 budding | Fluorescence polarization, FITC-PTAP peptide / Tsg101 binding | Q99816 | 340,000 tested, under 10 active | Potency, µM (titrated, usually from 115 µM), actives largely listed as inhibitors; active = well fitted inhibition curve with a large enough effect in the main read-out, with a control signal flat, not every such curve was filed as active; inconclusive = small, poorly fitted or top-dose-only effect, or effect the other way, or a change in a side signal; inactive = no such curve, though single readings can be large or run the other way
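Fluorescence polarization binding of Tsg101 binding domain (10 uM final) to FITC-labeled PTAP peptide (50 nM final) in HEPES pH 7.5 buffer with NaCl, Tween 20, EDTA, TCEP. Compounds added before peptide; binding 20 min at RT.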
SW480 rereplic = induces DNA re-replication in SW480 colon adenocarcinoma cells | Potency, µM (doses to about 46.1 µM), hits mostly activators | 340,000 tested, 1.8% active | AID 624297 | SW480 DNA re-replication, Hoechst DNA content imaging, 48 h; note: nearly all actives have a fitted effect of over 55% in size
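Cells (250 per well) received 23 nL compound or DMSO by pin tool and were kept 48 hr at 37 C, 5% CO2. Nuclei were then stained with Hoechst for 40 min and scanned for DNA content.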
MCF10A rerep = induces DNA re-replication in MCF 10a normal breast cells; MCF 10A DNA re-replication, Hoechst nuclear intensity, 48 h; Potency, µM (titrated, usually from 46.1 µM), usual class: activators; 350,000 tested, 2.9% active; AID 624296; note: nearly all actives have a fitted effect of over 50% in size
Hits are given with their value; . = inactive; ? = inconclusive; / = no result shown; [ ] = dose if it differs, or a comment. The list is not random: actives were taken first. Their share in the collection is about 6.6%. Unless noted, calls come from the whole dose curve; as a rule, active = well fitted curve in the direction sought with a large enough effect; inconclusive = small, poorly fitted or top-dose-only effect, or another doubt; inactive = no such curve, though single readings can be large; an effect the other way counts as inactive or inconclusive.

SMILES | RGS4 inh | KB-V1 MDR tox | KB-3-1 cytotox | TSG101-PTAP inh | SW480 rereplic | MCF10A rerep
Cc1ccccc1-c1noc(-c2ccc(NCc3ccco3)c([N+](=O)[O-])c2)n1 | . | ? | . | / | / | /
Cc1ccc2c(C)ccc(O)c2n1 | . | . | ? | . | . | 20.6µM
COC(=O)[C@@H]1Cc2c([nH]c3ccccc23)C(C)(C)N1C(=O)CCl | . | ? | ? | . | 6.51µM | 18.4µM
CCN(CC)c1cc2c(cc1F)c(=O)c(S(=O)(=O)c1ccc(OC)cc1)cn2Cc1ccccc1 | . | . | . | / | / | /
O=C1/C(=C/c2ccc(Cl)cc2)SC(=S)N1CCC(=O)N1CCCCC1CCO (stereo unspecified) | . | . | . | . | ? | ?
O=C(Nc1cccc(Cl)c1)Nc1cccc(Cl)c1 | . | ? | . | . | . | ?
CCc1ccccc1NC(=O)c1noc2c1CC(C(C)(C)C)CC2 (stereo unspecified) | . | . | . | / | / | /
Cc1ccc(S(=O)(=O)N(C)Cc2ccc(C(=O)N/N=C/c3ccc(OC(F)F)cc3OC(F)F)cc2)cc1 | . | 5.8µM | ? | . | . | .
CC(C)=CCN1CCN(CC#Cc2ccccc2)CC1CCO (stereo unspecified) | . | . | . | . | . | .
CCOC(=O)C(C)Sc1cc(CS(=O)(=O)c2ccccc2)nc(-c2ccccc2)n1 (stereo unspecified) | . | 21µM | . | . | . | .
Cc1ccccc1C(=O)N1CCN(c2ccccn2)CC1 | . | . | . | . | . | .
O=C(NCCC1CCCCN1S(=O)(=O)c1cccs1)C(=O)Nc1ccccc1 (stereo unspecified) | . | . | . | . | . | ?
N#CC1=C(SCC(=O)c2cc3ccccc3oc2=O)NC(=O)C(C#N)C12CCCC2 (stereo unspecified) | . | . | . | . | . | .
CCOc1cc(C)c(C(C)C)cc1S(=O)(=O)NCc1ccccn1 | . | 9.2µM | . | . | . | .
COc1cccc(-c2cc(C(=O)NCC3CCCO3)c3cc(Br)cc(C)c3n2)c1 (stereo unspecified) | . | . | . | . | . | .
COc1cccc(NC(CNS(=O)(=O)c2ccc(Cl)cc2)c2ccccc2)c1 (stereo unspecified) | . | . | 18µM | / | / | /
COCC(=O)Nc1c(C(=O)Nc2ccc3c(c2)OCO3)oc2ccccc12 | . | . | . | . | ? | ?
COc1ccc(NC(=O)CC2C(=O)N(c3ccc(C)cc3)C(=O)N2Cc2cccnc2)cc1 (stereo unspecified) | . | / | / | / | / | /
Cc1ccc(-n2ncc3c(NCc4ccco4)ncnc32)cc1C | . | . | . | . | ? | .
O=S(=O)(Nc1nc2ccccc2nc1Cl)c1ccc2ccccc2c1 | . | ? | . | . | . | 23µM
CCC1=[N+](CC(=O)c2ccc(C)cc2)CCn2c(C)ccc21 | . | . | 18µM | . | . | ?
Cc1ccc2cc3c(nc2c1)OCC3 | . | . | . | . | 8.2µM | .
N#Cc1c(NC(=O)c2ccc([N+](=O)[O-])o2)sc2c1CCC2 | . | 18µM | 5.2µM | . | 10µM | 21µM
CNc1nc(NCc2cccc(OC)c2)c2sccc2n1 | / | . | . | / | / | /
COc1ccc(C)cc1NC(=O)CSc1nnc(-c2ccc(Br)cc2)o1 | . | . | . | . | . | 13µM
SMILES | RGS4 inh | KB-V1 MDR tox | KB-3-1 cytotox | TSG101-PTAP inh | SW480 rereplic | MCF10A rerep
O=S(=O)(Nc1ncnc2scc(-c3ccc(F)cc3)c12)c1cc(F)ccc1F | . | 18µM | ? | . | ? | ?
O=C(c1ccccc1-c1ccccc1)N1CCN(c2ccccn2)CC1 | . | 2.6µM | 2.6µM | . | 7.3µM | 7.3µM
O=C(CSc1ccc2nnc(-c3cccc(F)c3)n2n1)NCc1ccco1 | . | 16µM | . | . | . | .
CCOC(=O)CNC(c1ccccc1)c1cc(Br)ccc1NC(C)=O (stereo unspecified) | . | . | . | . | 2.91µM | .
COc1ccccc1NC(=O)c1cnc(SCC(=O)N2CCCc3ccccc32)n(C)c1=O | . | / | / | / | / | /
O=C(NCCN1CCOCC1)C1CCC(CNS(=O)(=O)c2ccc(Cl)cc2)CC1 (stereo unspecified) | . | . | . | . | . | 16µM
C=CCOC(=O)C1=C(C)NC(SCC(=O)Nc2nccs2)=C(C#N)C1c1cccs1 (stereo unspecified) | .[11.4 µM] | . | . | . | ? | ?
COc1ccc(OC)c(C(=O)c2ccc(C(=O)Nc3ccccc3)cc2)c1 | . | 23µM | . | . | . | .
O=C(Nc1ccc2ccccc2c1)c1cccc2ccccc12 | . | . | . | . | . | .
